Inconclusive results are not listed. Unmarked numbers belong to inactive results. The source made the active and inactive calls. Calls follow the shape of the dose curve; as a rule, active = well fitted inhibition curve with a large enough effect; inconclusive = small, poorly fitted or top-dose-only effect; inactive = flat fitted curve, though single readings scatter.

Test [1] has as its target Calcium and integrin-binding protein 1 (Homo sapiens) (UniProt Q99828). Briefly: Primary qHTS for Identification of Calcium Integrin Binding Protein 1 (CIB1) Competitor (AID 1508620).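 Also: GST tagged CIB1 binding a fluorescein labelled alphaIIb integrin peptide tracer; top concentration of the series differs between compounds.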 The note with it: CIB1-GST / FITC-alphaIIb peptide fluorescence polarization; series mostly up to 114 µM. An outline of the steps: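 Fluorescence polarization competition: CIB1-GST (1 uM final) preincubated with compound 15 min at room temperature, then FITC-labeled alphaIIb peptide (100 nM final) added for another 15 min. Polarization read at Ex 480/Em 540.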
In general terms: Quantitative high-throughput screening tests each substance at several concentrations.

A short description of test [2]: Primary qHTS for inhibitors of nuclear receptor binding SET domain protein 2 (NSD2) in an isogenic RCH-ACV NSD2 p.E1099K mutant (9B) (AID 1645876). Also: nearly all actives have a fitted effect of over 70% in size. Also: potency is read from the fitted curve at half-maximal effect. The note with it: RCH-ACV (leukaemia line) NSD2 E1099K (9B) viability, CellTiter-Glo, 72 h; series mostly up to 44.9 µM.
% is scaled to controls: 0 for no effect and ±100 for the full control effect.

Chain of Calcium and integrin-binding protein 1 (Homo sapiens) (Q99828 whole entry, looked up): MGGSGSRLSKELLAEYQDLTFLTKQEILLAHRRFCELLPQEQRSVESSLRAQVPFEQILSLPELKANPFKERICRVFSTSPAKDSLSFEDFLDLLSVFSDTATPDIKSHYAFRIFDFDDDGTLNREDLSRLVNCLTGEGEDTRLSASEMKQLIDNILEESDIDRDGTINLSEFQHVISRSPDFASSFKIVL

For the compound `CC(=O)c1ccc2c(c1)C(O)C(C(C)(C)O)O2` (stereo not given), the Potency entry in test [1] and in test [2] was “inactive” throughout.

Take `N#Cc1cc(F)cc(-c2nc(-c3ccccn3)no2)c1`: the Potency entry in test [1] and in test [2] was “inactive” throughout.

`CC(=O)O[C@@](C)(C(=O)/C=C/C(C)(C)O)[C@H]1[C@H](O)C[C@@]2(C)[C@@H]3CC=C4[C@@H](C=C(O)C(=O)C4(C)C)[C@]3(C)C(=O)C[C@]12C`: the Potency entry in test [1] is “inactive”. Besides, the Potency in test [2] was 0.502 µM (active).

For `CC(C)CC1NC(=O)C2CC3(O)c4ccccc4NC3N2C1=O` (stereo not given), the Potency result in test [1] and in test [2] was “inactive” each time.

For `O=C1NC(Cc2c[nH]c3ccccc23)C(=O)NC1Cc1cnc[nH]1` (stereo not given), the Potency result in test [1] and in test [2] was “inactive” each time.

As for `CC1(C)[C@@H](O)CC[C@]2(C)[C@H]3CC=C4[C@@H]5C[C@](C)(C(=O)O)CC[C@]5(C)CC[C@@]4(C)[C@]3(C)CC[C@@H]12`, the Potency result in test [1] and in test [2] was “inactive” each time.

As to `CC1=CC(=O)CC(C)(CO)C1(O)/C=C/C(C)O[C@@H]1O[C@H](CO)[C@@H](O)[C@H](O)[C@H]1O` (stereo not given in full), the Potency entry in test [1] and in test [2] was “inactive” each time.

`C=C(C)C(=O)O[C@H]1C[C@@](C)(O)C(=O)CC(O)/C(C)=C\[C@H]2OC(=O)C(=C)[C@H]12` (stereo not given in full): in test [1], the Potency result was “inactive”. In test [2], the Potency was 4.01 µM (active).

With `C=C(C)C1CC[C@]2(C(=O)O)CC[C@]3(C(=O)O)[C@H](CCC4[C@@]5(C)CC[C@H](O)C(C)(C)C5CC[C@]43C)C12` (stereo not given in full), the Potency result in test [1] and in test [2] was “inactive” throughout.

With `CC1=CC(=O)[C@H]2C(C)(C)CCC[C@]2(C)[C@@]1(O)CO`, the Potency result in test [1] and in test [2] was “inactive” throughout.

Take `CC(=O)O[C@H]1C[C@@](O)(C(C)C)C2[C@@H](OC(=O)c3ccc(O)cc3)C[C@@]3(C)O[C@H]3C[C@]21C` (stereo not given in full): the Potency entry in test [1] and in test [2] was “inactive” each time.

In the case of `C[C@H](N)C(=O)N[C@@H](Cc1ccc(O)cc1)C(=O)N1CCC[C@H]1C(=O)NCC(=O)N[C@@H](CCCCN)C(=O)N[C@@H](Cc1ccccc1)C(N)=O`, in test [1], the Potency result was “inactive”. In addition, in test [2], the activity change, negative = viability loss is 0.961% [at 9.23 µM].

For the compound `CCCOc1ccc(-c2nc(OC)c3ccccc3n2)cc1`, the Potency entry in test [1] and in test [2] was “inactive” throughout.

As for `COC1CC(O[C@H]2CC[C@@]3(C)C(CCC4C3[C@H](OC(C)=O)[C@@H](OC(=O)/C=C/c3ccccc3)[C@]3(C)C(C(C)=O)CC[C@]43O)C2)OC(C)C1OC1CC(OC)C(OC2CC(OC)C(OC3OC(C)C(OC4OC(CO)C(O)C(O)C4O)C(OC)C3O)C(C)O2)C(C)O1` (stereo not given in full), the activity change, negative = inhibition in test [1] was 3.75% [at 12.4 µM]. The activity change, negative = viability loss in test [2] is -23.3% [at 9.23 µM].

For the compound `CC1CC[C@]2(C(=O)O)CC[C@]3(C(=O)O)C(=CCC4[C@@]5(C)CC[C@H](O[C@@H]6O[C@H](CO)[C@@H](O)[C@H](O)[C@H]6O)C(C)(C)C5CC[C@]43C)C2C1C` (stereo not given in full), the Potency result in test [1] and in test [2] was “inactive” each time.

For the compound `CC1C(=O)CC2C3CCC(C(=O)O)C12CC3(C)CO` (stereo not given), the Potency result in test [1] and in test [2] was “inactive” each time.

`O=C(O)/C=C/c1cc2c(cc1O[C@@H]1O[C@H](CO)[C@@H](O)[C@H](O)[C@H]1O)OCO2`: the Potency entry in test [1] and in test [2] was “inactive” throughout.

In the case of `C=C1CC[C@@H]2[C@@](C)(CO[C@@H]3O[C@H](CO)C(O)[C@H](O)C3O)[C@H](O)CC[C@@]2(C)[C@@H]1CC/C(C)=C/CO` (stereo not given in full), the Potency result in test [1] was “inactive”. For the same compound, the activity change, negative = viability loss in test [2] is 3.18% [at 9.23 µM].

Consider `C/C=C(\C)C(=O)OCC1OC(OC2OC(COC(=O)/C(C)=C/C)C(OC3OC(CO)C(OC(=O)/C(C)=C/C)C(OC(=O)/C(C)=C/C)C3O)C(O)C2O)C(O)C(O)C1OC1OC(CO)C(OC(=O)/C(C)=C/C)C(OC(=O)/C(C)=C/C)C1O` (stereo not given), for which the Potency result in test [1] is “inactive”. For the same compound, the activity change, negative = viability loss in test [2] is -4.2% [at 9.23 µM].

`CC1(C)CCCC2(C)C1CC=C1C(=O)OC(O)C12O` (stereo not given): the Potency entry in test [1] and in test [2] was “inactive” each time.

On to `C/C=C/C=C/C(=O)N1CC[C@]23c4ccccc4N[C@H]4N(C)c5cccc6c5[C@@]42CCN([C@H]6C2OC2(C)C)[C@H]13` (stereo not given in full), for which the Potency result in test [1] and in test [2] was “inactive” throughout.

In the case of `CC1CCC2(CO)C(C(=O)O)=CCCC2C1(C)CCc1ccoc1` (stereo not given), the Potency entry in test [1] and in test [2] was “inactive” each time.

In the case of `CC1CCC2(C(=O)O)CCC3(C)C(=CCC4C5(C)CCC(O)C(C)(CO)C5CCC43C)C2C1(C)O` (stereo not given), the Potency result in test [1] and in test [2] was “inactive” each time.

As to `Cc1cc(=O)oc2c(C=O)c(O)ccc12`, the Potency result in test [1] is “inactive”. The Potency in test [2] is 18.3 µM (active).

In the case of `CC(O)CO[C@@H]1O[C@H](CO)[C@@H](O)[C@H](O)[C@H]1O` (stereo not given in full), the Potency result in test [1] and in test [2] was “inactive” throughout.

In the case of `C=C1CC23CC1CCC2C12OC(=O)C(C)(CCC1O)C2C3C(=O)O` (stereo not given), the Potency result in test [1] and in test [2] was “inactive” each time.

On to `COc1ccc(CN2C(=O)C(=O)c3cc(S(=O)(=O)N4CCC[C@H]4COc4cccnc4)ccc32)cc1`, for which the Potency result in test [1] and in test [2] was “inactive” each time.

Take `C/C1=C\CC[C@]2(C)O[C@@H]2[C@H](O)[C@H](C(C)C)[C@H](OC(=O)/C=C/c2ccccc2)C1`: the Potency result in test [1] and in test [2] was “inactive” each time.

Turning to `C=C(C(=O)OC)C1C(O)CC2(C)C(O)CCC(=O)C2C1O` (stereo not given), the Potency entry in test [1] and in test [2] was “inactive” throughout.

For `COc1c2c(c(C)c3c1C(=O)OC3)OC1(C)CC(O)C(C(C)(C)O)C(C)(CCC(=O)O)C1C2` (stereo not given), the Potency entry in test [1] and in test [2] was “inactive” each time.

The record behind these values is PubChem BioAssay (NCATS).
